# Assay outcomes: PubChem, National Center for Advancing Translational Sciences (NCATS)
# This is a sample that favours compounds with a hit; in the whole collection about 8% have one here.
# RORgamma inh: blocks mouse ROR gamma transcriptional activity | 5.4% of 310,000 active | Potency, µM (highest dose often 53.6 µM), inactives show at the highest dose activity change, negative = inhibition, usual class: inhibitors | AID 2551 | Drosophila S2 Gal4-RORgamma UAS-luciferase reporter, 20 h | P51450; also: potency is read from the fitted curve at half-maximal effect; nearly all actives have a fitted effect of over 60% in size
#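 A Gal4/UAS one-hybrid system in insect cells: metallothionein-promoter Gal4–ROR gamma fusion plus Photinus luciferase reporter. Copper sulfate 700 uM final, 20 hr ambient incubation, luminescent detection after 10 min with reagent.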
# Coupling enz: coupling enzyme interference in Giardia aldolase counter-screen; coupling enzyme system counterscreen, AmpLite Red fluorescence; activity change, negative = inhibition, % at 58.2 µM, hits read low; 0.67% of 290,000 active; in the data active = activity change below about -30%
#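 Counterscreen of the coupled detection system alone, without aldolase: glyceraldehyde-3-phosphate coupling enzymes plus AmpLite Red readout. Compounds at 57.5 uM final, 10 min RT preincubation, 20 min RT reaction, fluorescence 525/598 nm.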
# Gal4-VP16 FLuc: counter-screen for ROR gamma inhibitors: Gal4-VP16 reporter. Drosophila S2 Gal4-VP16 UAS-luciferase, luminescence, 20 h. 3.5% of 310,000 active. Potency, µM (series often up to 53.6 µM), inactives show at the highest dose activity, negative = inhibition, most hits filed as inhibitors;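 also: Gal4-VP16 expression switched on by copper sulfate through the metallothionein promoter; potency is read from the fitted curve at half-maximal effect; nearly all actives have a fitted effect of over 50% in size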
# ELG1 repair inh: ELG1-dependent DNA repair inhibition. HEK293T ELG1-luciferase reporter, luminescence, 16 h; DNA damage induced by 5-fluorouridine. Potency, µM (doses to about 46.1 µM), for inactives: at the top dose activity change, negative = inhibition, usual class: inhibitors. 2.3% of 330,000 active; also: potency is read from the fitted curve at half-maximal effect; nearly all actives have a fitted effect of over 55% in size
#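 Step one: seed 2,000 cells per well. Step two: pin-transfer compound or DMSO alongside 5-fluorouridine. Step three: incubate 16 hr, 37 °C, 5% CO2. Step four: add ONE-Glo, wait 30 min, read luminescence.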
# TSHR antag: human thyrotropin receptor antagonism. TSHR-expressing cells, TSH-stimulated cAMP HTRF, 2 h; active compounds read low. 0.2% of 330,000 active. AID 504810. P16473. activity change, negative = inhibition, % at 11.5 µM;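 active = activity change below a set negative limit, meaning inhibition stronger than a set level, cut at about -70% in these data; inconclusive = activity change between two set negative limits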
# Target sequence (P16473 whole entry, looked up): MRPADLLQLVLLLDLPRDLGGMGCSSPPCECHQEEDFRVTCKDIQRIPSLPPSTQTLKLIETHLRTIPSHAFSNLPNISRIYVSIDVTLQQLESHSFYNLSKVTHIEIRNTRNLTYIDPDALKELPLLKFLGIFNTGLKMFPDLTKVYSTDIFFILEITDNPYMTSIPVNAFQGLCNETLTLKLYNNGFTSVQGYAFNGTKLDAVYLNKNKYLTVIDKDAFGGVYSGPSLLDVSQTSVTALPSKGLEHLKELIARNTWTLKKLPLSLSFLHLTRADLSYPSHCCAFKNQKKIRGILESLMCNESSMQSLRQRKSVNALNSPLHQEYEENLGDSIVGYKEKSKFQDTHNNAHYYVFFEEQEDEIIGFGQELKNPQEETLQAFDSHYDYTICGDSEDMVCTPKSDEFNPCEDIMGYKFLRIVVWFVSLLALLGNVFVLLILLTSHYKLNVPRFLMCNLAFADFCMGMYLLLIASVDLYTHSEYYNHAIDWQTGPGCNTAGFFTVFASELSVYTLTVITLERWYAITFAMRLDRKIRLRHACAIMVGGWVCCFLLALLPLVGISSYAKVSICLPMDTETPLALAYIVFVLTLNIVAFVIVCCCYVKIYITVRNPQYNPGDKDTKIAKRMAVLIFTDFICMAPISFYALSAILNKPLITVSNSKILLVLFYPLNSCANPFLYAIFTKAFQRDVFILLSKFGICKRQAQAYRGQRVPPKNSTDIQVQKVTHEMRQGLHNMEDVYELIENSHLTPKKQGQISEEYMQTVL
#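 TSHR-expressing cells were treated with compounds, then stimulated with TSH at EC80 (4nM final) for 2 hours at 37 deg C. Cellular cAMP was measured by HTRF competition between lysate cAMP and cAMP-d2 for a cryptate-labelled anti-cAMP antibody.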
# ELG1 FLuc counter: luciferase inhibition in cell-free luciferin readout for ELG1 hits | shares compounds with ELG1 repair inh | cell-free firefly luciferase luminescence counter-screen, ViewLux | Potency, µM (doses to about 46.1 µM), for the others: top-dose activity change, negative = inhibition, most hits filed as inhibitors | 3% of 350 active; also: potency is read from the fitted curve at half-maximal effect
# ELG1 Luc conf: human ELG1 repair inhibition, luciferase-tagged ELG1 confirmation; 68% of 670 active; AID 624248; HEK293T ELG1-luciferase levels, luminescence; cells co-treated with 5-fluorouridine; shares compounds with ELG1 repair inh; Potency, µM (highest dose often 46.1 µM), for inactives: top-dose activity change, negative = inhibition, actives largely listed as inhibitors; also: potency is read from the fitted curve at half-maximal effect; nearly all actives have a fitted effect of over 55% in size
# ELG1 MMS Luc: inhibits ELG1-dependent repair under MMS stimulation in HEK293T cells. AID 624249. shares compounds with ELG1 repair inh. HEK293T luciferase-tagged ELG1 level, MMS stimulated. Potency, µM (highest dose often 46.1 µM), without a hit: at the top dose activity change, negative = inhibition, actives largely listed as inhibitors. 53% of 670 active; also: potency is read from the fitted curve at half-maximal effect; nearly all actives have a fitted effect of over 60% in size
# ELG1 5FU viab: confirmation of ELG1 repair inhibitors: viability with 5FU; 670 tested, under 10 active; shares compounds with ELG1 repair inh; cell viability with 5-FU, ELG1-dependent repair; Potency, µM (series often up to 46.1 µM), inactives show top-dose activity change, negative = viability loss, usual class: cytotoxic;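 also: ELG1-luc HEK293T cells cotreated with 5-fluorouridine at 10 µM final; potency is read from the fitted curve at half-maximal effect; viability measured 16 h after compound addition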
# ELG1 MMS cell: confirmation of ELG1 repair inhibitors: viability with MMS; Cell viability with MMS, ELG1-dependent DNA repair; 33% of 670 active; Potency, µM (series often up to 46.1 µM), without a hit: at the top dose activity change, negative = viability loss, usual class: cytotoxic; shares compounds with ELG1 repair inh; AID 624251;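 also: ELG1-luc HEK293T cells co-treated with 10 µM MMS; potency is read from the fitted curve at half-maximal effect; viability read 16 h after compound addition; nearly all actives have a fitted effect of over 60% in size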
# Cell viab unstim: unstimulated viability counter-screen for ELG1 repair hits | Potency, µM (top dose mostly 45.9 µM), for the others: at the highest dose activity change, negative = loss of viability, hits mostly cytotoxic | AID 624252 | 8% of 900 active | shares compounds with ELG1 repair inh | cell viability counter-screen, unstimulated, luminescence;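 also: potency is read from the fitted curve at half-maximal effect; compound exposure lasted 16 hours before reading; nearly all actives have a fitted effect of over 55% in size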
# FLuc enzyme: firefly luciferase inhibition counter-screen; shares compounds with ELG1 repair inh; purified firefly luciferase, luminescence counter-screen; Potency, µM (doses to about 57.5 µM), for inactives: at the top dose activity, negative = inhibition, most hits filed as inhibitors; 10% of 350 active; also: potency is read from the fitted curve at half-maximal effect
# An asterisk follows results filed as active; ? = inconclusive; . = no result given; [ ] = another dose, or the depositor's remark. Unless noted, calls follow the shape of the dose curve; as a rule, active = well fitted curve in the direction sought with a large enough effect; inconclusive = small, poorly fitted or top-dose-only effect, or another doubt; inactive = no such curve, though single readings can be large; an effect the other way counts as inactive or inconclusive. % is scaled to controls: 0 for no effect and ±100 for the full control effect.
SMILES,RORgamma inh,Coupling enz,Gal4-VP16 FLuc,ELG1 repair inh,TSHR antag,ELG1 Luc conf,ELG1 MMS Luc,ELG1 5FU viab,ELG1 MMS cell,Cell viab unstim,others
COc1cccc2cc(-c3cc(=O)oc4ccc(OCC(C)=O)cc34)oc12,-28%,.,-9%,2.6µM*,10,6.3µM*,11µM*,8%,-16%,?,
CC[C@H](C)[C@H](NC(=O)[C@H](Cc1ccc(O)cc1)NC(=O)[C@@H](NC(=O)[C@H](CCCN=C(N)N)NC(=O)[C@@H](N)CC(=O)O)C(C)C)C(=O)N[C@@H](Cc1ccc(N)cc1)C(=O)N1CCC[C@H]1C(=O)N[C@@H](Cc1ccccc1)C(=O)O,-18%,0,-8%,.,.,.,.,.,.,.,
O=S(=O)(c1ccc2c(c1)OCCO2)N1CCN(c2ncnc3sccc23)CC1,?,-1,11µM*,4.6µM*,-25,13µM*,2µM*,?,1.8µM*,?,
COc1cc(-c2cc(C(=O)Nc3cccc(C(C)=O)c3)c3ccccc3n2)cc(OC)c1OC,18%,0,-15%,1.6µM*,6,0.71µM*,11µM*,?,-10%,?,
Cc1cccc(N2CCN(C3=NC(=O)/C(=C\c4cn[nH]c4-c4ccccc4)S3)CC2)c1,-20%,3,-27%,2.3µM*,-8,1.4µM*,11µM*,?,?,?,ELG1 FLuc counter=19%;FLuc enzyme=-2%
Cc1oc(-c2ccc(Cl)cc2)nc1CN1CCCC(C(=O)N2CCN(C(=O)c3ccco3)CC2)C1 (stereo unspecified),-13%,0,-2%,4.1µM*,-21,14µM*,1.3µM*,-8%,1.6µM*,?,
COc1ccc2cc(C[C@@H]3CC[C@@H](CO)O3)ccc2c1,.,.,.,?,-6,.,.,.,.,-2%,
Cn1c(N)c(C(=O)COC(=O)Cc2ccc(Cl)cc2)c(=O)n(C)c1=O,.,.,.,-2%,-1,.,.,.,.,.,
O=C1CC(N2CCN(c3ccccn3)CC2)C(=O)N1CC(c1ccccc1)c1ccccc1 (stereo unspecified),1%,-2,-4%,4.1µM*,42,28µM*,?,-8%,?,?,
Cc1sc2ncnc(N3CCC(C(=O)N(C)CC(=O)Nc4ccccc4Br)CC3)c2c1C,1%,.,-6%,?,-11,.,.,.,.,.,
CC(=O)Nc1cccc(C(=O)/C=C/c2ccc(N(C)C)cc2)c1,?,-8,6%,?,-14,.,.,.,.,.,
Cc1ccccc1-n1c(=O)c2ccccc2n2cnnc12,-5%,0,0%,?,2,.,.,.,.,.,
